Source: PubChem
Most compounds without a hit are left out; they make up all but 3% or so of the library.
DAGLB inhibitor: diacylglycerol lipase beta (human) inhibition. Q8NCG7. HEK293T DAGLB membrane lysate, EnzChek fluorogenic substrate. inhibition, % at 5.17 µM. 340,000 compounds, 0.059% hits; in the data active = inhibition above about 34%;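 note: 0% = enzyme with vehicle and 100% = wells lacking enzyme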
ATG4B inh: ATG4B (human) cysteine protease inhibition | 340,000 compounds, 0.51% hits | ATG4B cleavage of LC3-PLA2, NBD-HPC fluorescence, 1 h | Q9Y4P1 | inhibition, % at 8.33 µM; in the data active = inhibition above about 40%
Target sequence (Q9Y4P1 whole entry, looked up): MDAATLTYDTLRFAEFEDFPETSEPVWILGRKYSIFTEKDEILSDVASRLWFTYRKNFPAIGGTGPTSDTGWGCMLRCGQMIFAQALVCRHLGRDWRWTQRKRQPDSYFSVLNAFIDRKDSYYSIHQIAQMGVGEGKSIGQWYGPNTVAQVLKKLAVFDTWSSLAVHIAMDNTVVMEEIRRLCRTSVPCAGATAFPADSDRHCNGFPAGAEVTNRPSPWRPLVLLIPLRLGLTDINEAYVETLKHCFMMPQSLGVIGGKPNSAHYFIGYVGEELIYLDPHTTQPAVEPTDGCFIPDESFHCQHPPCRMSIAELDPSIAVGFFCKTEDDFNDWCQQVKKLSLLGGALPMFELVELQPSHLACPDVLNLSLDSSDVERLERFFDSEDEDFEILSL
pPAFAH inh: inhibitors of human plasma PAF acetylhydrolase (pPAFAH); Q13093; recombinant pPAFAH, FP-rhodamine probe fluorescence polarization; inhibition, % at 3.39 µM; 330,000 compounds, 1.5% hits;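 active = inhibition above the mean inhibition across the screen plus 3 SD, cut at about 25% in these data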;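 note: inhibitors block binding of the rhodamine activity-based probe so polarization drops; 0% = enzyme with DMSO and 100% = wells lacking pPAFAH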
PAFAH1B3 FP inh: PAFAH1B3 (human) inhibition. Q15102. inhibition, % at 3.39 µM. recombinant PAFAH1B3, FP-rhodamine probe, fluorescence polarization. 340,000 compounds, 0.28% hits. AID 492972;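 active = inhibition above the screen-wide average of all tested compounds plus 3 SD, cut at about 25% in these data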;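 note: 0% = enzyme with DMSO only and 100% = wells lacking PAFAH1B3 protein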
PAFAH2 inh: inhibitors of human PAFAH2; Q99487; recombinant PAFAH2, FP-rhodamine activity probe, fluorescence polarization; inhibition, % at 3.39 µM; 340,000 compounds, 0.99% hits; AID 492956;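 active = inhibition above the mean over all tested compounds plus 3 SD, cut at about 30% in these data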;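 note: inhibitors block probe labeling of enzyme so polarization drops; 0% = enzyme with DMSO and 100% = wells lacking PAFAH2 protein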
PAFAH1B2 inh: PAFAH1B2 (human) inhibition; recombinant PAFAH1B2, FP-rhodamine activity probe, fluorescence polarization; 340,000 compounds, 1.2% hits; inhibition, % at 3.39 µM; AID 492953;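 active = inhibition above the mean of all tested compounds plus 3 SD, cut at about 24% in these data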;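 note: 0% = enzyme with DMSO and 100% = wells lacking PAFAH1B2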
Target sequence (P68402 whole entry, looked up): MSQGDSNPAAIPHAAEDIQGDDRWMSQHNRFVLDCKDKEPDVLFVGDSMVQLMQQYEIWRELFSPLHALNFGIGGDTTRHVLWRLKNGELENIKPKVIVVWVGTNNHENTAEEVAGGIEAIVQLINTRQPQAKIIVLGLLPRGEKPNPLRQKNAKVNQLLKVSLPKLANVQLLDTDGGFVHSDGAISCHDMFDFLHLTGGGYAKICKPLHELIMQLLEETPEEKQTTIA
PAFAH2 FP conf: PAFAH2 (human) inhibition, confirmed | shares compounds with PAFAH2 inh | recombinant PAFAH2, FP-rhodamine activity probe, fluorescence polarization | inhibition, % at 3.39 µM | 2,300 compounds, 65% hits;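 active = mean inhibition over three repeats above a set limit taken from the earlier primary screen, cut at about 30% in these data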;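 note: inhibitor blocks binding of rhodamine activity probe so polarization falls; 0% = enzyme with DMSO and 100% = wells lacking PAFAH2 protein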
Starred values were filed as active, the others as inactive.

What do the screens show for `COc1ccccc1/C=C/C(=O)OCC(=O)Nc1ccc2c(c1)OCO2`?
DAGLB inhibitor: -7; ATG4B inh: -10; pPAFAH inh: 16; PAFAH1B3 FP inh: 7; PAFAH2 inh: 79*; PAFAH1B2 inh: 0; PAFAH2 FP conf: 85*

How did CCOc1ncccc1C(=O)OCC(=O)Nc1cccc(C(C)=O)c1 do in these assays?
DAGLB inhibitor: 0; ATG4B inh: -5; pPAFAH inh: 19; PAFAH1B3 FP inh: 9; PAFAH2 inh: 62*; PAFAH1B2 inh: 6; PAFAH2 FP conf: 55*

What do the screens show for `Cc1cc(-c2nnc(SCC(=O)Nc3c(C)cccc3C)n2N)n[nH]1`?
DAGLB inhibitor: 3; ATG4B inh: 1; pPAFAH inh: 4; PAFAH1B3 FP inh: 4; PAFAH2 inh: 8; PAFAH1B2 inh: 7

What do the screens show for `Cc1cccc(NC(=O)COC(=O)c2cccc(S(=O)(=O)N3CCCCCC3)c2)c1`?
DAGLB inhibitor: -13; ATG4B inh: -16; pPAFAH inh: 20; PAFAH1B3 FP inh: -6; PAFAH2 inh: 74*; PAFAH1B2 inh: 3; PAFAH2 FP conf: 63*

Results for Cc1ccsc1C(=O)OCC(=O)NC1CCCCC1C (stereo not drawn) ?
DAGLB inhibitor: 2; ATG4B inh: -2; pPAFAH inh: 24; PAFAH1B3 FP inh: 12; PAFAH2 inh: 86*; PAFAH1B2 inh: 10; PAFAH2 FP conf: 82*

What do the screens show for `COc1ccc(/C=C/C(=O)OCC(=O)NC(=O)NC(C)(C)C)cc1`?
DAGLB inhibitor: -2; ATG4B inh: -17; pPAFAH inh: 1; PAFAH1B3 FP inh: 2; PAFAH2 inh: 38*; PAFAH1B2 inh: 8; PAFAH2 FP conf: 20

How did CNC(=O)c1c(I)c(C(=O)NCC(=O)Nc2c(I)c(C(=O)O)c(I)c(C(=O)NCCO)c2I)c(I)c(N(C)C(C)=O)c1I do in these assays?
DAGLB inhibitor: 0; ATG4B inh: -1; pPAFAH inh: -2; PAFAH1B3 FP inh: 4; PAFAH2 inh: -13; PAFAH1B2 inh: -1

What do the screens show for `CCCn1c(N/N=C(C)\C=C\c2ccccc2)nc2c1c(=O)[nH]c(=O)n2C`?
pPAFAH inh: 4

How did O=C(Cn1c(O)c(/C=C2\C=Nc3ccccc32)sc1=O)N1CCOCC1 do in these assays?
DAGLB inhibitor: 3; ATG4B inh: -4; pPAFAH inh: 5; PAFAH1B3 FP inh: 1; PAFAH2 inh: -3; PAFAH1B2 inh: 4

What do the screens show for `O=C(COC(=O)c1cccc(S(=O)(=O)N2CCCC2)c1)Nc1ccccc1C(F)(F)F`?
DAGLB inhibitor: -2; ATG4B inh: 0; PAFAH1B3 FP inh: -3; PAFAH2 inh: 45*; PAFAH1B2 inh: 1; PAFAH2 FP conf: 40*

What do the screens show for `O=C(OCC(=O)c1cccc2ccccc12)c1ccc(CO)cc1`?
DAGLB inhibitor: 0; ATG4B inh: -4; pPAFAH inh: 0; PAFAH1B3 FP inh: 8; PAFAH2 inh: 48*; PAFAH1B2 inh: 2; PAFAH2 FP conf: 25

What do the screens show for `CCC(=O)c1ccc(OC(=O)N2CCOCC2)cc1`?
DAGLB inhibitor: 1; ATG4B inh: 2; pPAFAH inh: 24; PAFAH1B3 FP inh: 5; PAFAH2 inh: 35*; PAFAH1B2 inh: 1; PAFAH2 FP conf: 21

Results for CN1CCN(S(=O)(=O)c2ccc(N3CCN(c4ccc(O)cc4)CC3)c([N+](=O)[O-])c2)CC1 ?
DAGLB inhibitor: 3; ATG4B inh: 0; pPAFAH inh: 4; PAFAH1B3 FP inh: -9; PAFAH2 inh: 4; PAFAH1B2 inh: 16

What do the screens show for `COc1cccc(NC(=O)CSc2nc3c(c(-c4ccco4)c2C#N)CCCC3)c1`?
DAGLB inhibitor: 2; ATG4B inh: -6; pPAFAH inh: 3; PAFAH1B3 FP inh: -4; PAFAH2 inh: -6; PAFAH1B2 inh: -3

What do the screens show for `Cc1occc1C(=O)OCC(=O)Nc1ccc(F)cc1`?
DAGLB inhibitor: -3; ATG4B inh: 1; pPAFAH inh: 7; PAFAH1B3 FP inh: 5; PAFAH2 inh: 73*; PAFAH1B2 inh: 1; PAFAH2 FP conf: 62*

What do the screens show for `Cc1ccc(NC2c3ncccc3C(=O)N2Cc2cccs2)cc1C` (stereo not drawn)?
DAGLB inhibitor: 10; ATG4B inh: 5; pPAFAH inh: -2; PAFAH1B3 FP inh: 1; PAFAH2 inh: 69*; PAFAH1B2 inh: 0; PAFAH2 FP conf: -8

What do the screens show for `CC(=O)O/N=C/c1c(C)c(C=O)n2ccccc12`?
DAGLB inhibitor: 3; ATG4B inh: -1; pPAFAH inh: 9; PAFAH1B3 FP inh: 5; PAFAH2 inh: 10; PAFAH1B2 inh: 6

What do the screens show for `COc1cc(NC(=O)Cn2cnc3c(SC)nc(N)nc32)cc(OC)c1OC`?
DAGLB inhibitor: 0; pPAFAH inh: 3; PAFAH1B3 FP inh: 6; PAFAH2 inh: 0; PAFAH1B2 inh: 8

Results for CCCCCCC(c1c(C)n(C)n(-c2ccccc2)c1=O)c1c(C)n(C)n(-c2ccccc2)c1=O ?
DAGLB inhibitor: -2; ATG4B inh: -9; pPAFAH inh: 0; PAFAH1B3 FP inh: 2; PAFAH2 inh: 70*; PAFAH1B2 inh: 4; PAFAH2 FP conf: 70*

Results for CC(C)[C@H]1C=C(C(=O)O)O[C@@H](OCCCCO)C1 ?
DAGLB inhibitor: 0; ATG4B inh: -14; pPAFAH inh: -2; PAFAH1B3 FP inh: 5; PAFAH2 inh: 9; PAFAH1B2 inh: 2

How did O=C(CCNC(=O)c1ccccc1Cl)Nc1cccc(S(=O)(=O)N2CCOCC2)c1 do in these assays?
DAGLB inhibitor: -2; ATG4B inh: 1; pPAFAH inh: -3; PAFAH1B3 FP inh: 4; PAFAH2 inh: -4; PAFAH1B2 inh: -1

Results for O=C(COC(=O)C1C2CC3OC(=O)C1C3C2)Nc1cccc(C(F)(F)F)c1 (stereo not drawn) ?
DAGLB inhibitor: -1; ATG4B inh: -16; pPAFAH inh: 7; PAFAH1B3 FP inh: 10; PAFAH2 inh: 71*; PAFAH1B2 inh: -2; PAFAH2 FP conf: 78*

What do the screens show for `CC(=O)c1ccc(-n2c(CCC(=O)O)ccc2-c2cccs2)cc1`?
DAGLB inhibitor: 5; ATG4B inh: 2; pPAFAH inh: 6; PAFAH1B3 FP inh: -4; PAFAH2 inh: 2; PAFAH1B2 inh: 2

How did O=C(COC(=O)/C=C/c1ccc(OC(F)F)cc1)NC1CCCC1 do in these assays?
DAGLB inhibitor: -2; ATG4B inh: -4; pPAFAH inh: 20; PAFAH1B3 FP inh: 7; PAFAH2 inh: 70*; PAFAH1B2 inh: 0; PAFAH2 FP conf: 74*

How did Cc1ccc(NC(=O)COC(=O)c2cc(-c3cccs3)nn2-c2ccccc2)cc1[N+](=O)[O-] do in these assays?
DAGLB inhibitor: -1; ATG4B inh: -5; pPAFAH inh: 6; PAFAH1B3 FP inh: 2; PAFAH2 inh: 5; PAFAH1B2 inh: 3

How did CCOc1cc(C(=O)OCC(=O)Nc2c(C)cccc2C)ccc1OCC(=O)N1CCOCC1 do in these assays?
DAGLB inhibitor: 1; ATG4B inh: 1; pPAFAH inh: 13; PAFAH1B3 FP inh: 2; PAFAH2 inh: 50*; PAFAH1B2 inh: 1; PAFAH2 FP conf: 68*
